From PubChem
This is a sample that favours compounds with a hit; in the whole collection about 9.5% have one here.
NPSR antag = neuropeptide S receptor (human) antagonism, cAMP | CHO-NPSR cells, cAMP TR-FRET, antagonist mode | Potency, µM (titrated, usually from 38.3 µM), hits mostly inhibitors | 220,000 tested, 1% active | AID 1461; further: nearly all actives have a fitted effect of over 50% in size
Tau fluor counter = counter-screen for tau fibril formation inhibitors | Potency, µM (highest dose often 57.7 µM) | 280,000 tested, 0.93% active | AID 1463 | tau K18 P301L Alexa594 fluorescence, heparin fibrillization; further: nearly all actives have a fitted effect of over 55% in size
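Human tau K18 P301L (15 uM unlabeled, 0.24 uM Alexa 594-labeled) in 100 mM sodium acetate pH 7 with 20 uM heparin, 6 hr at 37 C. ThT 30 uM added, 1 hr ambient; Alexa 594 FP and total fluorescence read at 555/632 nm.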
ALDH1A1 inh = ALDH1A1 (human) enzyme inhibition; Purified ALDH1A1, NADH fluorescence, propionaldehyde substrate; P00352; Potency, µM (series often up to 75.3 µM), hits mostly inhibitors; AID 1030; 220,000 tested, 7.3% active; active means well fitted inhibition curve with a large enough effect, not every such curve was filed as active; inconclusive means small, poorly fitted or top-dose-only effect, or another doubt; inactive means no such curve, though single readings can be large or run the other way
Target sequence (P00352 whole entry, looked up): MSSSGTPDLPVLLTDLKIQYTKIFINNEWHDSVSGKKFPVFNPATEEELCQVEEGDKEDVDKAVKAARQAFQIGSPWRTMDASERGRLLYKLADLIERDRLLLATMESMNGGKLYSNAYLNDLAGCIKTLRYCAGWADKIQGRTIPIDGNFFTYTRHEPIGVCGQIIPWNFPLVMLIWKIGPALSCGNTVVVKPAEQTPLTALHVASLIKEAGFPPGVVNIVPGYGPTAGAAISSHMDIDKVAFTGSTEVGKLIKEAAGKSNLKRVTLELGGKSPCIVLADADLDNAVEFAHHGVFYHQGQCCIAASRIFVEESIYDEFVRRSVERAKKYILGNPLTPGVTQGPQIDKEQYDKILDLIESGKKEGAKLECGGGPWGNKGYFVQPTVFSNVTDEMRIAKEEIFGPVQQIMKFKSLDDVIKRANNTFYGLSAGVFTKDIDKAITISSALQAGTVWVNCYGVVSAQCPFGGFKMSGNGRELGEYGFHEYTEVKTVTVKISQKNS
HPGD block = HPGD (human) dehydrogenase inhibition. AID 894. 150,000 tested, 4.3% active. Potency, µM, hits mostly inhibitors. purified HPGD, NADH fluorescence kinetic, PGE2 substrate. P15428; active means well fitted inhibition curve with a large enough effect, not every such curve was filed as active; inconclusive means small, poorly fitted or top-dose-only effect, or another doubt; inactive means no such curve, though single readings can be large or run the other way
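NADH formation kinetics: reaction with 30 uM PGE2 and 1 mM NAD+ (final), 20 nM enzyme, Tris-HCl pH 8 with Tween 20, after 15 min compound preincubation at room temperature. Fluorescence change, last versus first of five reads.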
Tau fibril ThT = blocks human tau fibril formation measured by thioflavin T. P10636. AID 1460. Potency, µM (doses to about 57.4 µM), usual class: inhibitors. 270,000 tested, 2.1% active. recombinant tau K18 P301L, heparin-induced fibrillization, ThT fluorescence; further: nearly all actives have a fitted effect of over 55% in size
Target sequence (P10636 561-689 P618L limits assumed): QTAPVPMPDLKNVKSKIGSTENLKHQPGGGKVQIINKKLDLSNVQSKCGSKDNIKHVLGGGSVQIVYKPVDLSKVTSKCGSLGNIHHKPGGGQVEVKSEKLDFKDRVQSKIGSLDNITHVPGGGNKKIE
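Using a mix of unlabeled (15 uM) and Alexa 594-labeled (0.24 uM) tau K18 P301L, heparin-triggered fibrillization over 6 hr at 37 C was scored by ThT fluorescence.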
Tau fibril FP = blocks human tau fibril formation measured by polarization | K18 P301L tau heparin fibrillization, Alexa594 FP, 6 h | P10636 | Potency, µM (highest dose often 57.7 µM), usual class: inhibitors | 280,000 tested, 0.39% active; further: nearly all actives have a fitted effect of over 55% in size
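Recombinant K18 P301L […], labeled with Alexa 594 at 0.24 uM over 15 uM unlabeled; heparin inducer 20 uM final; 37 C, 6 hr; FP endpoint.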
Hits are given with their value; i = inactive; ? = inconclusive; nt = not tested or not shown; [ ] = dose if it differs, or a comment. Unless noted, the call rests on the fitted dose curve; in most records, active means well fitted curve in the direction sought with a large enough effect; inconclusive means small, poorly fitted or top-dose-only effect, or another doubt; inactive means no such curve, though single readings can be large; an effect the other way counts as inactive or inconclusive.

SMILES | NPSR antag | Tau fluor counter | ALDH1A1 inh | HPGD block | Tau fibril ThT | Tau fibril FP
S=C(Nc1ccc(Oc2ccccc2)cc1)NC1CCCCCC1 | i | ? | ? | i | i | i
CCN(CC)c1ccc(S(=O)(=O)Nc2cc(Cl)ccc2Cl)cc1NC(=S)NC(=O)C1CCCC1 | i | i | 22µM | i | i | i
CC(C)Sc1nnc(NC(=O)C2CC2)s1 | i | i | 0.0501µM | i | i | i
Cc1nc(NC(=O)CSc2ccccc2N)sc1C | i | i | 22µM | i | i | i
Fc1ccc(-c2nc(Nc3cccc(C(F)(F)F)c3)nc3c2COc2ccccc2-3)cc1 | nt | i | nt | nt | ? | ?
CSc1nc(-c2ccco2)nn1S(=O)(=O)c1ccc(C)cc1 | i | i | ? | ? | i | ?
Cc1ccc(C)c(C(=O)COC(=O)c2ccc(Br)o2)c1 | i | i | i | i | ? | ?
COc1cccc(-n2ccnc2SCC(=O)Nc2cc(OC)ccc2OC)c1 | i | i | i | i | i | i
NC(=S)N/N=C\c1ccc(-c2cccc(Cl)c2Cl)o1 | ? | ? | 32µM | ? | ? | i
CCCCN(C)CCNC(=O)c1ccc2c(c1)NC(=O)C(N1CCCCC1)S2 (stereo not given) | i | i | i | i | i | i
Cn1c(-c2ccc(F)cc2)cnc1NCc1ccc(F)cc1 | i | i | ? | ? | i | i
N#C/C(=C/c1ccc(Br)o1)C(N)=S | ? | 28µM[quencher] | nt | nt | 18µM | i
CSc1nnc(NC(=O)C2CCCCC2)s1 | i | i | i | i | i | i
O=C(Nc1cccc(C(F)(F)F)c1)Nc1ccc(N2CCCC2)c(S(=O)(=O)Nc2ccccc2Cl)c1 | 10µM | 2.5µM[quencher] | i | i | ? | ?
Cc1cccc(Cn2cnc3c(nnn3Cc3ccc(Cl)cc3)c2=O)c1 | i | i | i | 13µM | i | i
C=CCn1c(O)c(N=NC(=O)CNC(=O)/C=C/c2ccc(OC)cc2)c2ccccc21 | i | i | ? | nt | 12.6µM | i
CCN(CC)c1ccc(N=Cc2ccc([N+](=O)[O-])o2)cc1 | i | ? | ? | i | 10µM | 11µM
CCOC(=O)C1CCC(CN(Cc2c(Cl)cccc2Cl)S(=O)(=O)c2ccc(F)cc2)CC1 (stereo not given) | nt | i | nt | nt | i | i
CC1(C)Cc2c(sc3[nH]c(=S)[nH]c(=O)c23)CO1 | i | i | 7.94µM | nt | i | i
COc1ccc(C(=O)OC(C)C(=O)Nc2cc(C(F)(F)F)ccc2Cl)c(OC)c1OC (stereo not given) | i | i | i | 25µM | ? | i
CCCC(CCC)=NNC(=O)CN(Cc1ccccc1)S(=O)(=O)c1ccccc1 | i | i | 8.9µM | i | i | i
CCCCS(=O)(=O)N1CCc2nc(COc3ccccc3)c3c(c2C1)CO[C@@H](C)C3 | nt | i[11.6 µM] | i[13.5 µM] | i | i[11.5 µM] | i[11.6 µM]
COC(=O)c1ccccc1NC(=O)CSc1nc(O)cc(=O)n1C1CCCC1 | ? | i | i | nt | ? | i
CNC(=O)CSc1nnnn1-c1cc(C)ccc1C | i | i | ? | i | i | i
CCSC1=NC2(CCN(C(=O)NC3CCCCC3)CC2)N=C1c1ccc(C)c(C)c1 | nt | i | nt | nt | ? | i
SMILES | NPSR antag | Tau fluor counter | ALDH1A1 inh | HPGD block | Tau fibril ThT | Tau fibril FP
COc1ccc(CCNC(=O)CCCn2c(=O)c3ccccc3n(CC(=O)Nc3cccc(C)c3)c2=O)cc1OC | nt | ? | nt | nt | i | i
COC(=O)C(Cc1cncn1COCc1ccccc1)NC(=O)OC(C)(C)C (stereo not given) | i | i | 20µM | i | i | i
CSc1nnc(-c2cnccn2)n1CCCN1CCCC1=O | i | i | i | i | i | i
COc1cc(OC)cc(-c2n[nH]c(=S)n2-c2ccc3c(c2)OCCO3)c1 | i | i | i | nt | i | i
Cc1ccc(S(=O)(=O)N(C)C)cc1NC(=O)c1cc(C(C)(C)C)nn1Cc1ccccc1 | ? | i | 4.5µM | nt | i | i
CCCCN(CC)Cc1ccc(CNC(=S)Nc2cccc(F)c2)o1 | i | i | 14µM | nt | i | i
CC(C)OC(=O)c1cccnc1SCc1cc(=O)n2ccccc2n1 | i | i | ? | i | i | i
Cc1nc2ncnn2c(C)c1CCC(=O)N1CCOCC1 | i | i | i | i | i | i
Cc1nn(Cc2cccc(C(=O)N3CCCC(C)C3)c2)c(C)c1[N+](=O)[O-] (stereo not given) | i | i | ? | 14µM | i | i
COc1cc(S(=O)(=O)Nc2ccc(C)cc2)ccc1N=Cc1c(C)c(C#N)c(=O)n(C)c1O | ? | i | i | nt | ? | ?
CCC(C)NC(=O)c1sc2nc(C)c(C(=O)Nc3ccc(C)cc3C)c(-c3ccc(Br)cc3)c2c1N (stereo not given) | nt | i | nt | nt | i | i
S=C(c1ccc(-c2ccc(Cl)cc2Cl)o1)N1CCCC1 | i | i | 4µM | nt | ? | i
Oc1c(CN2CCc3ccccc3C2)cc(Cl)c2cccnc12 | 6.3µM | i | i | i | ? | i
CC(C)=C1C(=O)NN(c2ccc(F)c(Cl)c2)C1=O | i | i | i | 8.9µM | ? | i
O=C(NNc1nc(-c2ccc(Br)cc2)cs1)c1ccco1 | i | ? | ? | nt | ? | i
CN[C@@H](c1ccncc1)[C@@H](NC)c1ccncc1 | nt | nt | i[13.5 µM] | i | nt | nt
COCCNS(=O)(=O)c1ccc(C)c(C)c1C | i | i | ? | nt | i | i
CCOc1cccc(CN2CCN(c3cccc(C(F)(F)F)c3)CC2)c1O | 10µM | i | i | i | ? | i
N#CCN1C(=O)C2CCCN2c2ccc(S(=O)(=O)N3CCOCC3)cc21 (stereo not given) | i | i | 10µM | nt | i | i
O=C(NC1CC1)c1cc(F)c(F)cc1Cl | i | i | i | 22µM | i | i
Cn1c(Cc2cccs2)nnc1SCC(=O)N1CCCc2ccccc21 | i | i | i | i | i | i
O=C(CCl)N(c1ccccc1)C1CCCCC1 | i | i | 0.035µM | nt | i | i
CCn1c(C(=O)N2CCCC(C(=O)NCCc3ccc(C)cc3)C2)cc2sccc21 (stereo not given) | i | i | 32µM | i | i | i
COCCOC(=O)c1[nH]c2c(c1C)C(=O)CC(c1ccc(N(C)C)cc1)C2 (stereo not given) | i | i | 14µM | i | ? | i
Cc1ccc(Cn2ccc(NC(=O)c3cc(CC(C)C)on3)n2)cc1 | i | i | i | i | i | i
Cc1ccc2oc(=O)c3cc(C(=O)NCCN4CCc5ccccc5C4)sc3c2c1 | i | i | 28µM | ? | i | i
Cn1c(=O)[nH]c(=O)c2c1nc(CN1CCN(c3ccccc3F)CC1)n2CCCc1ccccc1 | i | i | 3.16µM | i | i | i
C/C(CCN1CCCc2nc(C)c(C)cc21)=N\O[C@@H](C)c1cn([C@@H]2COC[C@@H]2O)nn1 | nt | i[11.6 µM] | ? | nt | i[11.5 µM] | i[11.6 µM]
